Compounds with a hit are over-represented: about 0.86% of the library has one in this group of screens.
A1 inh: A1 inhibition; MEF A1-2A-BIM cells, caspase-Glo luminescence, 3 h; percent of clofoctol signal, DMSO as zero; caspase activation, % (concentration not given with the values); actives 0.51% (n = 21,000); AID 2241;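 active = most replicate scores above 10, or exactly half above 10 with mean activity above 10; inconclusive = mean activity below 10 while half the replicates exceed 10; inactive = most replicate scores below 10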;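 also: effector caspase 3 and 7 activity cleaving a DEVD luciferin substrate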
BJeLR viability: compounds reducing viability of BJeLR cells; BJeLR fibroblasts viability, CellTiterGlo ATP luminescence, 48 h; HRASV12, hTERT and SV40 LT/ST transformed; viability loss activity score, % (no concentration beside the values); actives 0.64% (n = 30,000); AID 2275; in the data active = viability loss activity score above about 50%; inconclusive = no clear call, values can overlap the other calls; inactive = below about 35%;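 also: higher score means fewer live cells and less ATP luminescence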
An asterisk follows results filed as active; ? = inconclusive; nt = not tested or not shown.

SMILES	A1 inh	BJeLR viability
O=C(/C=C/Oc1ccc(Cl)cc1)c1ccc(Br)cc1	11*	8
COc1c(O[C@@H]2O[C@H](CO)[C@@H](O)[C@H](O)[C@H]2O)cc2c(c1OC)-c1ccc(SC)c(=O)cc1C(NC(C)=O)CC2 (stereo partly specified)	-1	-5
CN(C)c1ccc(C(=C2C=CC(=[N+](C)C)C=C2)c2ccc(N(C)C)cc2)cc1	58*	127*
COc1ccccc1NC(=O)N1CCN(C(c2ccccc2)c2ccccc2)CC1	nt	8
OC(c1ccccc1)(c1ccccc1)C1CCN(C(=S)Nc2ccccc2)CC1	0	1
CC1CCN(C(=O)C(Cc2ccccc2)NS(=O)(=O)c2ccc3c(c2)c(=O)n(C)c(=O)n3C)CC1 (stereo unspecified)	nt	2
O=c1oc(-c2ccccn2)nc2ccccc12	-5	-1
C/C=C(/C)C(=O)O[C@H]1[C@H](OC(=O)/C=C/c2ccccc2)[C@@]23C(CC1(C)C)[C@]1(CCC4[C@@]5(C)CC[C@H](O[C@@H]6O[C@H](C(=O)O)[C@@H](O)[C@H](O[C@@H]7O[C@H](CO)[C@H](O)[C@H](O)[C@H]7O[C@@H]7O[C@@H](C)[C@H](O)[C@@H](O)[C@H]7O[C@@H]7OC[C@](O)(CO)[C@H]7O)[C@H]6O[C@@H]6O[C@H](CO)[C@H](O)[C@H](O)[C@H]6O)C(C)(C)C5CC[C@@]4(C)[C@]1(C)C[C@H]2O)O[C@H]3O (stereo partly specified)	-3	80*
CCCc1c(C(=O)OCC)[nH]c2c1C(=O)CC(c1ccccc1)C2 (stereo unspecified)	nt	3
O=C(NCCC(c1ccccc1)c1ccccc1)c1cccnc1Cl	nt	3
CC1CCN(C(=O)CSc2nc(-c3ccco3)nc3c2c(=O)n(C)c(=O)n3C)CC1	nt	3
CO[C@@]12[C@H](COC(N)=O)C3=C(C(=O)C(C)=C(N)C3=O)N1C[C@@H]1N[C@@H]12	-1	58*
CCOc1ccc(N/C=C2/CCCC(C)C2=O)cc1 (stereo unspecified)	nt	-6
NS(=O)(=O)c1ccc(CCNC(=O)c2cccn3c(=O)c4cc5ccccc5cc4nc23)cc1	13*	10
C=C1C(=O)O[C@H]2C1[C@H](OC(=O)/C(C)=C/CO)C/C(C)=C\CC[C@@]1(C)OC21 (stereo partly specified)	0	-7
CCOc1ccc(NC(=O)C2CCN(S(=O)(=O)c3cnc[nH]3)CC2)cc1	nt	-6
CC(C)n1c(/C=C/[C@H](O)C[C@H](O)CC(=O)O)c(-c2ccc(F)cc2)c2ccccc21	2	56*
Cc1cccc(NC(=O)Cn2c(=O)n(CCC(=O)NCc3ccco3)c(=O)c3ccccc32)c1	nt	1
O=C(Nc1ccc([N+](=O)[O-])cc1Cl)c1cc(Cl)ccc1O	-7	99*
COc1ccc2nc3sc(C(=O)N(C)c4ccc(Cl)cc4)cc3cc2c1	nt	27
C=C1C(=O)OC2/C=C(\CO)C(OC(C)=O)C/C=C(/C)CC(OC(=O)/C(C)=C\CO)C12 (stereo unspecified)	1	34
C[C@@H]1O[C@@H](O[C@H]2[C@H](O[C@H]3[C@H](O)[C@@H](C(=O)O)O[C@@H](O[C@H]4CC[C@@]5(C)C(CC[C@]6(C)C5CC[C@]57OC[C@@]8(CCC(C)(C)CC85)[C@H](O)C[C@]76C)C4(C)C)[C@@H]3O[C@@H]3O[C@H](CO)[C@@H](O[C@@H]4OC[C@@H](O)[C@H](O)[C@H]4O)[C@H](O)[C@H]3O)O[C@H](CO)[C@H](O)[C@@H]2O)[C@H](O)[C@H](O)[C@H]1O (stereo partly specified)	-1	6
Cc1ccc(-n2nc(C)c3c(C)c(CCC(=O)NC(C)c4ccc5c(c4)OCCO5)c(C)nc32)cc1 (stereo unspecified)	nt	0
Nc1cccc(-c2cc3c(Oc4cccc(O)c4)ncnc3[nH]2)c1	23*	21
C=C(C)C(=O)O[C@H]1[C@H]2C(=C)C(=O)O[C@@H]2C[C@@H](C)/C=C/C(=O)[C@](C)(O)[C@@H]1OC(=O)C(=C)C	2	72*
SMILES	A1 inh	BJeLR viability
O=C(Nc1ccc(C(F)(F)F)cc1)Nc1ccc(C(F)(F)F)cc1	nt	37
CC(C)(C)OC(=O)N1CCN(C(=O)c2ccccc2C(=O)O)CC1	nt	-2
c1ccc(CN(CCN(Cc2ccccn2)Cc2ccccn2)Cc2ccccn2)nc1	?	110*
C/C=C(/C)C(=O)O[C@H]1[C@H](OC(=O)/C(C)=C\C)[C@]2(CO)[C@H](O)C[C@]3(C)C(=CCC4[C@@]5(C)CC[C@H](OC6OC(C(=O)O)C(O)C(OC7OC(C)C(O)C(OC8OC(CO)C(O)C(O)C8O)C7O)C6O)C(C)(C)C5CC[C@]43C)[C@@H]2CC1(C)C (stereo partly specified)	-4	125*
Cc1ccc2nc(-c3ccncc3)cc(-c3ccccc3)c2c1	?	1
Cc1cc[n+](Cc2ccccn2)c(N)c1	0	6
O=C(Nc1c(C(=O)c2ccccc2)oc2ccccc12)c1ccc(Cl)cc1	nt	1
O=C(COC(=O)c1ccc(Br)cc1)c1ccc(Br)cc1	-1	2
O=C(c1ccc(CS(=O)c2ccc(Cl)cc2)o1)N1CCCC1 (stereo unspecified)	nt	2
CNC1CCc2cc(OC)c(OC)c(OC)c2-c2ccc(OC)c(=O)cc21 (stereo unspecified)	5	59*
CCC1CN2CCc3cc(OC)c(OC)cc3[C@@H]2C[C@@H]1C[C@H]1NCCc2cc(OC)c(OC)cc21 (stereo partly specified)	17*	86*
CNC[C@@H]1Oc2ccc(NC(=O)Nc3c(C)noc3C)cc2C(=O)N([C@H](C)CO)C[C@H]1C	16*	-1
CC1CCC/C=C/C(=O)c2c(O)cc(O)cc2CC(=O)O1 (stereo unspecified)	0	4
CCc1nc(N)nc(N)c1-c1ccc(Cl)cc1	0	77*
O=C(Nc1ccccc1)c1cc([N+](=O)[O-])ccc1Cl	0	-3
CCOc1ccc(S(=O)(=O)NCc2ccccc2)cc1-c1nc2c(C(C)(C)C)nn(C)c2c(=O)[nH]1	-1	-3
CCc1ccc2oc(-c3ccccc3)cc(=NCc3cccnc3)c2c1	nt	2
Cn1c(=O)c2cc(C(=O)NCC3(c4ccccc4)CCCC3)sc2c2ccccc21	nt	-3
CCOc1ccc(-c2cc(CCCC(=O)Nc3ccc(CC)cc3)no2)cc1	nt	0
CCCN(C(=O)COc1cc(=O)n(C)c2ccccc12)c1ccccc1C	nt	-2
Cc1nc(C(F)(F)F)ccc1NC(=O)NCCNc1cccc(C(F)(F)F)n1	nt	0
COc1ccc(Cn2c(=O)[nH]c3cc(C(=O)NCc4ccccc4)ccc3c2=O)cc1	nt	5
COC(=O)c1[nH]c2c(c1C)C(=O)CC(c1ccccc1)C2 (stereo unspecified)	nt	60*
CO[C@@H]1CC(OC2CCC3(C)C(CCC45CCC(C6=CC(=O)OC6)C(C)(CCC43)C5=O)C2)O[C@H](C)[C@@H]1O[C@@H]1O[C@H](CO[C@@H]2O[C@H](CO)[C@@H](O)[C@H](O)[C@H]2O)[C@@H](O)[C@H](O)[C@H]1O (stereo partly specified)	0	92*
CC1CCCC[C@H]2C(=O)C=C[C@H](O)[C@@H]2CC(=O)O1 (stereo partly specified)	0	62*
SMILES	A1 inh	BJeLR viability
O=C1c2c(O)ccc(O)c2C(=O)c2c(NCCNCCO)ccc(NCCNCCO)c21	0	110*
CC(C)n1c2ccccc2c2nnc(SCCCC(=O)c3ccc(F)cc3)nc21	-1	7
O=C(CCNS(=O)(=O)c1cccc2nsnc12)NC1CCCC1	nt	-6
O=c1oc(Cl)c(Cl)c2ccccc12	5	55*
COc1ccc(C(=O)CSc2nc3ccccc3c(=O)n2-c2ccc(C)cc2)cc1	nt	3
O=c1cc(N2CCOCC2)oc2c(-c3ccccc3)cccc12	11*	5
C=C(C)C(=O)O[C@H]1[C@H]2C(=C)C(=O)O[C@@H]2C[C@@H](C)[C@@H]2O[C@@H]2C(=O)[C@](C)(O)[C@@H]1OC(C)=O	1	32
CNC[C@@H]1Oc2ccc(NC(=O)Nc3c(C)noc3C)cc2C(=O)N([C@@H](C)CO)C[C@@H]1C	0	0
